The full list was thinned out, with hits kept by preference.
Pf Dd2 growth = Plasmodium falciparum Dd2 growth inhibition | P. falciparum Dd2 growth, SYBR Green, 72 h | Potency, µM (doses to about 28.9 µM), without a hit: top-dose activity, negative = inhibition, hits mostly inhibitors | hit rate 4.3% among 120,000; active = well fitted inhibition curve with a large enough effect;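 note: plate controls were DMSO vehicle for no effect and reference drug for full effect; nearly all actives have a fitted effect of over 65% in size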
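Readout: SYBR Green fluorescence, 485 nm excitation, 535 nm emission, after ~16 h lysis at 37C. Before that, Dd2-infected red cells (2.5% hematocrit) grew 72 h with compound, 29 uM top final concentration.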
* hit, by the source's call; i = inactive; [ ] = dose if it differs, or a comment. Potency is the fitted concentration of half-maximal effect.

SMILES	Pf Dd2 growth
CCCCc1cc(C[C@@H]2C[C@H](NC(=O)NCC)C2(C)C)no1	i
Cn1c(=O)c2c(nc(SCC(=O)Nc3ccc(F)cc3F)n2Cc2ccccc2)n(C)c1=O	-11%
COC[C@H]1CCCN1Cc1nc(C2(O)CCN(CCC(C)C)CC2)cs1	-11%[44.1 µM]
Cc1ccc(C(=O)N[C@H]2CO[C@H]3[C@@H]2OC[C@H]3OC(=O)Nc2ccc(C(C)C)cc2)cc1	-14%[44.1 µM]
Cc1nc(C2CC(NC(=O)c3ccc(C)c(N4CCNC4=O)c3)C2)cc(=O)[nH]1 (configuration not stated)	-13%
COCCCn1c(C)cnc1CC1CCNCC1	4%
O=C1N(C2CCNCC2)C(c2ccccc2)C12CCCC2 (configuration not stated)	5µM*
Cc1cc(F)ccc1NC(=O)CN1C(=O)NC2(CCC(C(C)(C)C)CC2)C1=O (configuration not stated)	-22%
O=C(C1CC1)N1Cc2ccccc2NC(=O)C12CCNCC2	20%
O=C(Cn1ccc(=O)[nH]c1=O)N1CCCC(c2[nH]ncc2-c2ccc(F)cc2)C1 (configuration not stated)	8%
c1ccc(CC2=NOC3(CCN(Cc4c[nH]c5ccccc45)CC3)C2)cc1	13µM*
Cc1noc2ncnc(N3CCC4(CC3)CC(c3ccccc3)CN(C)C4)c12 (configuration not stated)	11µM*
CC(=O)N1CCC(N2C[C@@H]3OCC(=O)N(CC4CC4)[C@@H]3C2)CC1	-12%[44.1 µM]
CNC(=O)[C@@H]1CN(C(=O)c2ccc3c(c2)OCO3)C[C@H]1c1n[nH]c(C)n1	-5%
Cc1nn(C)c(C)c1C(=O)N[C@@H]1CN(S(C)(=O)=O)C[C@H]1CN(C)C	39%
Cc1noc(C)c1C(=O)NC1CCCc2c1[nH]c1ccccc21 (configuration not stated)	-9%
CSc1ccc(NC(=O)c2cc(-c3ccc[nH]3)n[nH]2)cc1	13µM*
O=C(c1ccc2c(c1)N(Cc1ccccc1)C(=O)c1ccccc1S2(=O)=O)N1CCCCCC1	4µM*
C#CCNC(=O)C1CCc2nnc(C3CCN(C(=O)c4ccccc4)CC3)n21 (configuration not stated)	16%
COc1cccc(NC(=O)Nc2cc(-c3cn4cccnc4n3)ccc2OC)c1	i
COc1ccc(-c2ccc3nnc(CNC(=O)c4ccco4)n3n2)cc1	i
COC(=O)C1=C(C)N=C2SC=C(CC(=O)NCc3ccc(F)cc3)N2C1c1cccc(OC)c1 (configuration not stated)	-24%
c1ccc(-c2cn3c(n2)CO[C@@H](CNCc2cccs2)C3)cc1	i
CCCc1noc(-c2ccn3c(CNC(=O)c4ccccc4F)nnc3c2)n1	i
Cc1[nH]ncc1CNC(=O)C1(Cc2ccccc2)CCCCC(=O)N1 (configuration not stated)	-13%
SMILES	Pf Dd2 growth
COc1cccc(CN2C(=O)OC3(CCN(Cc4ccncc4)CC3)C2(C)c2cccnc2)c1 (configuration not stated)	-9%
Cn1nc(C(=O)NC2CCCN(c3cc(-c4ccc(F)cc4)[nH]n3)C2)c2ccccc21 (configuration not stated)	-10%
Cc1cc(C)cc(C(=O)Nc2cccc(-c3nnc4n3CCCC4)c2)c1	3.2µM*
CC(=O)NCCC(=O)N1Cc2ccccc2CC2(CCCN2CCc2ccc(C)cc2)C1 (configuration not stated)	8.9µM*
CCOc1ccccc1C1NC(=O)N(CC(=O)Nc2ccccc2)C2=C1C(=O)OC2 (configuration not stated)	i
CCc1ccc(NS(=O)(=O)c2ccc3[nH]c4c(c3c2)CCCCCC4)cc1	14%
CC(C)c1ccc(CC(=O)N2CCCc3ncc(C(=O)NCC(C)(C)CO)cc32)cc1	i
CCOc1cccc(CC(=O)NCc2ccc3c(c2)CCN3C(=O)c2cccc(C)c2)c1OCC	-14%
COc1ccccc1C(=O)NC1CCCc2c1[nH]c1ccccc21 (configuration not stated)	-22%
O=c1[nH]nc2n1CCN(Cc1ccc(F)c(F)c1)CC2	17%
COCc1cc(C[C@@H]2CC[C@H](O)[C@@H](CNC(=O)N3CCOCC3)O2)no1	i
COc1ccc(C(=O)NCCc2ncc(C)n2Cc2ccc(F)cc2)cn1	-11%
CC1=CCN(Cc2ccc(OCC(O)CN3CCN(C)CC3)cc2)CC1 (configuration not stated)	7%
CCOC(=O)c1c(C)[nH]c(C)c1S(=O)(=O)N(C)CC(=O)Nc1cc(Cl)ccc1OC	10µM*
Cc1cnc(C(=O)N2CCC3(CC2)CC(N(Cc2ccc(F)cc2)C2CC2)CCO3)cn1 (configuration not stated)	-6%
O=C(c1cnccn1)N1CC(F)(F)C[C@H]1c1nc(-c2ccncc2)no1	43%
CCOc1ccc(C2c3[nH]c4ccccc4c3CCN2C(=O)CCC2CCCC2)cc1 (configuration not stated)	-10%
Cc1nc(N2CCC(NCCN3CCCOC3=O)CC2)c2ccsc2n1	-19%
O=C(NC1CCN(c2cc(C(F)(F)F)ncn2)CC1)c1ccco1	i
O=C(NCc1cccc(Cl)c1)C(=O)Nc1ccc2nc3n(c(=O)c2c1)CCCCC3	29%
Cn1nccc1C(=O)N1CCOc2ccc(CN3CCc4ccccc4C3)cc2C1	-7%
O=C(C1CCC1)N1CC2CC(C1)[C@H]1CCCC(=O)N1C2 (some centres not stated)	6%
COc1ccc(C)cc1NC(=O)N1C[C@@H](F)C[C@H]1C(=O)N1CCCCC1	8%
Cc1cc(C[C@@H]2COC[C@@H]2NC(=O)c2cnn(-c3ccccc3)c2)on1	2%
Cc1ccc(CN2CCc3oc(C)c(C(=O)N4CCC(C(N)=O)CC4)c3C2)cc1	-20%
SMILES	Pf Dd2 growth
CCCNC(=O)C(NC(=O)c1ccc(OC)cc1)C1CCN(C(=O)c2ccccc2C)CC1 (configuration not stated)	i
N#Cc1cccc(CN2CC(CNC(=O)C3CCOCC3)C3(C2)CN(c2ccccc2)C3)c1 (configuration not stated)	i
COCC(=O)N(C)C(C)c1cccs1 (configuration not stated)	2%[44.1 µM]
Cc1nc(N2CCCC2)c2c(C(=O)Nc3cccc(Cl)c3)c(C)oc2n1	i
COc1ccc(N(Cc2cccs2)C(=O)COc2cccc(Cl)c2)cc1	-8%
Cc1ccc(-c2cccc(C=O)c2)cc1Cl	6%[44.1 µM]
Cc1cccc(Cn2c(SCc3ccc(C(=O)NCCc4ccccc4)cc3)nc3ccncc32)c1	3.2µM*
Clc1ccccc1C1(c2ccnc(NCc3ccccc3)n2)CCNCC1	4.5µM*
CNC(=O)[C@@H]1C[C@H](Oc2ccccc2)CN1C(=O)CCOC	1%
Cc1ccc(Nc2c(-c3cccc(Cl)c3)nc3cccc(C)n23)cc1	i
O=C1CCN(S(=O)(=O)c2ccccc2)CCCNCCN1	1%
COCCNC(=O)C[C@@H]1C[C@@H](C(C)C)[C@H](CNC(=O)CCC(=O)O)C=C1C	5%[44.1 µM]
COc1ccccc1CN1Cc2cc(NC(=O)c3ccc4c(c3)OCO4)ccc2OC(C)C1=O (configuration not stated)	4µM*

High-throughput results (PubChem)
